This is part of a sample that, as a whole, favours compounds with a hit. Of some 83,000 tested, about 20% had one in any assay.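 Treatment: one concentration, 48 hours, 96-well format. Scoring: percent growth, with anything below 10 considered active.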 Unmarked numbers belong to inactive results. Calls of active or inactive are those of the source.
Columns and labels:
Test in all cases: NCI-60 one-dose screen, 48 h (100 = growth as untreated, 0 = no growth, -100 = all killed)
[1] = system: NCI-H23 lung; conditions: 10 µM unless noted
[2] = system: NCI-H226 lung; conditions: 10 µM unless noted
[3] = system: NCI-H322M lung; conditions: 10 µM unless noted
[4] = system: HOP-62 NSCLC; conditions: 10 µM unless noted
[5] = system: NCI-H460 lung; conditions: 10 µM unless noted
[6] = system: HOP-92 NSCLC; conditions: 10 µM
[7] = system: NCI-H522 lung; conditions: 10 µM unless noted
[8] = system: A549/ATCC NSCLC; conditions: 10 µM unless noted
[9] = system: 786-0 renal; conditions: 10 µM unless noted
[10] = system: COLO 205 colon; conditions: 10 µM unless noted

Compound	growth [1]	growth [2]	growth [3]	growth [4]	growth [5]	growth [6]	growth [7]	growth [8]	growth [9]	growth [10]
CCCCCc1ccc(S(=O)(=O)Nc2cccc(-c3csc(NC(=O)CN4CCN(C)CC4)n3)c2)cc1	95.1%	93.3%	100%	89.5%	21.5%	62.3%	89.5%	79.7%	63.8%	31%
COc1cc(-c2nc(-c3ccccc3)[nH]c2-c2ccnc(NCCCNS(=O)(=O)c3cccc(F)c3)n2)ccc1Cl	53.4%	42.1%	87.1%	54%	28.7%	65.1%	32.6%	38%	54.9%	9.39% (active)
COc1ccc([C@@H]2c3[nH]c4ccccc4c3C[C@H]3C(=O)N(C4CCN(CC5CCCCC5)CC4)CC(=O)N23)c(OC)c1	93.3%	74.1%	90.3%	72.9%	82.5%	51.3%	85.2%	72.2%	70.5%	51.2%
Cc1ccc(-n2cc(/C=C/C(=O)c3ccc(O)cc3)c(-c3ccc(S(C)(=O)=O)cc3)n2)cc1	68.9%	99.6%	99.1%	76%	80.8%	110%	58.9%	102%	94.4%	111%
COc1ccccc1-n1cc(C#N)c(N)c1C(=O)c1ccc(Cl)cc1	90.8%	97.7%	103%	87.7%	87.8%	101%	22.4%	94.6%	104%	86.8%
CS(=O)(=O)c1ncc(-c2ccccc2)cn1	96%	101%	91.2%	100%	108%	104%	86.4%	94.2%	109%	108%
NC(N)=Nc1ccc(Oc2cccc(NC(N)=Nc3ccc(I)cc3F)c2)cn1	52.2%	84.3%	53.1%	66.9%	40.6%	-3.49% (active)	41.2%	57.9%	80.8%	39.7%
CN1CCN(c2ccc(/C=N/Nc3nc4ccccc4c(=O)n3-c3ccccc3)cc2)CC1	103%	101%	103%	96.2%	109%	102%	93%	103%	91.6%	103%
O=S(=O)(NCCNc1nccc(-n2cnc3ccccc32)n1)c1ccc(Cl)cc1	101%	91.1%	95.3%	95.4%	103%	90.2%	92.1%	103%	99%	104%
CC1=NC2=NC(=O)/C(=C3/N=C(C)C=C(c4ccccc4)N3N)NN2C(c2ccccc2)=C1	106%	88.3%	103%	94.3%	111%	100%	97.9%	109%	108%	114%
Nc1ncc(-c2ccc3ncnc(N4CCc5cc(F)c(F)cc54)c3c2)cn1	38.3%	29.1%	33.1%	13.4%	18.9%	-7.6% (active)	34%	15.6%	14.2%	43.6%
CC(c1ccccc1)N1CSc2nc3ncncc3n2C1 (stereo not given)	24.1%	48.8%	40.9%	26.9%	51.2%	65.5%	38.2%	72%	29.6%	32.8%
C#Cc1ccc(C(=O)NCc2ccc(/C=C/C(=O)c3nccn3C)cc2)cc1	10%	31.9%	12.5%	27.5%	-45.4% (active)	-0.611% (active)	25.9%	13.4%	19.3%	22.8%
O=C(NNc1nc2cc(F)cc(F)c2n2cccc12)c1cnccn1	24.6%	29.3%	30.2%	14.5%	1.69% (active)	26.1%	0.755% (active)	15%	14.3%	6.31% (active)
C#CCOc1ccc(/C=N\Nc2nc(-c3ccc(C)cc3)cs2)cc1OC	87.2%	86.8%	92.2%	98.5%	95.5%	73.3%	74.5%	88.6%	99.2%	94.6%
COc1cc2oc(-c3cccc(NC(=O)c4cc(N)ccc4Cl)c3)cc(=O)c2c(OC)c1OC	102%	97.1%	105%	111%	104%	51.9%	101%	103%	85.2%	117%
Fc1ccc(-c2cc3nc(C(Cl)Cl)nc(-c4ccco4)n3n2)cc1	37.3%	93.2%	-22.3% (active)	-18.8% (active)	-17.3% (active)	-15.1% (active)	89.9%	-20.1% (active)	33.2%	-45.4% (active)
O=C(NNc1nc2cc(F)ccc2n2c(CN3CCCC3)ccc12)c1cnccn1	26.3%	18.2%	27.1%	17.6%	2.93% (active)	18.2%	-3.33% (active)	13.6%	12.7%	7.69% (active)
CCCCCc1ccc(S(=O)(=O)Nc2cccc(-c3csc(NC(=O)CCCCCN4CCN(C)CC4)n3)c2)cc1	75.7%	88.2%	84.1%	79.4%	-29.6% (active)	29.8%	64.3%	54.4%	44.4%	-34.3% (active)
COc1ccc(/C=C(/C)c2ccc3ccc(OC)cc3[o+]2)c(O)c1	53.2%	70.9%	94.7%	92.1%	81.5%	66.7%	53.1%	102%	88.9%	115%
O=C(NNc1nc2cc(F)ccc2n2c(CO)ccc12)c1cnccn1	22.8%	16.3%	22.7%	5.67% (active)	2.22% (active)	11.9%	2.58% (active)	13.6%	17.4%	8.65% (active)
NC(N)=Nc1ccc(Oc2cccc(NC(N)=Nc3ccc(Br)c(C(F)(F)F)c3)c2)cc1	54.4%	68.6%	57.8%	53.3%	24.3%	10.5%	35.7%	41.7%	76.5%	27.9%
CC(=O)c1cc(C(=O)c2ccc(Br)cc2)n2cc(C)cc(C)c12	102%	86.4%	100%	85.6%	88.7%	99%	85.3%	97.1%	89.4%	97.7%
Cc1ccc(-c2nn(-c3ccccc3)cc2/C=C/C(=O)c2ccc(NC(=O)CCCCCCC(=O)NO)cc2)cc1	93.6%	95.8%	83.9%	86.4%	68.1%	96.4%	40.4%	76.9%	56.8%	96.2%
N=c1c2cc(-c3ccccc3)oc2ncn1/N=C/c1ccc(Cl)cc1	97.8%	71%	90.9%	82.6%	6.07% (active)	105%	91.6%	41.7%	85.5%	89.2%
CNC(=O)c1cc(-c2ccc(NS(=O)(=O)c3ccc(C)cc3)cc2)nc2cccnc12	103%	88.7%	110%	99.7%	107%	103%	91.6%	104%	110%	116%
COc1ccccc1N1CCN(C2=CC(=O)C(C)=C(C)C2=O)CC1	99.5%	96.9%	112%	103%	102%	117%	88.1%	102%	108%	112%

Compound	growth [1]	growth [2]	growth [3]	growth [4]	growth [5]	growth [6]	growth [7]	growth [8]	growth [9]	growth [10]
CC1=NC2=NN3C(=NN2C(c2ccccc2)=C1)N=NC(c1ccc(Br)cc1)=C3c1ccc(Br)cc1	105%	102%	101%	102%	112%	110%	98.5%	109%	107%	112%
COc1cc(-c2nc(SCCC(C)C)nc(NNC(=O)c3ccncc3)c2C#N)cc(OC)c1OC	91.2%	93%	64.6%	63.9%	105%	32.9%	27.9%	76.5%	32.3%	65.9%
O=C(c1ccc(O)cc1)[C@@H]1CN[C@@]2(C(=O)Nc3ccccc32)[C@H]1c1ccc(F)cc1	94.5%	96.2%	99.7%	99.5%	111%	101%	96.6%	108%	110%	116%
N#Cc1cccc(CN2CCC3=C(C2)C(=O)N(Cc2ccc(Cl)cc2)C2=NCCCN23)c1	28.4%	39.9%	48.8%	26%	18.9%	26.1%	14.4%	29%	44.4%	-31% (active)
COc1ccc([C@H]2c3[nH]c4ccccc4c3C[C@H]3C(=O)N(C4CCN(Cc5c(Cl)cccc5Cl)CC4)CC(=O)N23)c(OC)c1	98%	92.9%	94.5%	93.2%	99.1%	79.4%	87.2%	91.1%	101%	109%
CCn1c(SCC(=O)Nc2cccc(C(=O)/C=C/c3ccc(C)cc3)c2)nc2ccccc2c1=O	76.9%	73.4%	86.7%	108%	98.2%	77.7%	81.1%	68%	93.6%	122%
CS(=O)(=O)Nc1cc(-c2ccc3ncc(C#N)c(NCc4ccccc4F)c3c2)cnc1Cl	1.49% (active)	14.6%	12.9%	0.205% (active)	5.08% (active)	-10.9% (active)	14.1%	7.89% (active)	11.4%	-24.7% (active)
COc1cc(C2N=C(NNc3ccccc3)NC(C)=C2C(C)=O)ccc1O (stereo not given)	96.7%	86.5%	88.1%	82%	106%	90.4%	78.5%	95.5%	102%	113%
O=S(=O)(NCCNc1nccc(-n2cnc3ccccc32)n1)c1ccc(Br)cc1	97.3%	76.5%	107%	87.2%	101%	74.2%	87.2%	100%	103%	107%
N#Cc1cccc(CN2CCc3ncn(Cc4ccc(Cl)cc4)c(=O)c3C2)c1	26.2%	30.4%	42.9%	31.2%	13.5%	30.3%	16.6%	24.9%	42.8%	11.7%
CCN(CC)c1cn(-c2ccc(S(N)(=O)=O)cc2)nn1	109%	109%	110%	112%	106%	99%	92.9%	105%	106%	109%
COc1cccc(O)c1/C=C(/C)c1ccc2c(OC)cccc2[o+]1	103%	105%	103%	92.5%	109%	104%	98.5%	107%	101%	117%
O=C1[C@H]2Cc3c([nH]c4ccccc34)[C@@H](c3ccc(Cl)cc3)N2C(=O)CN1C1CCN(Cc2ccccc2)CC1	73.8%	49%	57.1%	74.8%	29.8%	42.5%	81.1%	43.8%	64.3%	50.6%
CCN(CC)c1ccc2c(c1)Oc1nc(N)c(C#N)c(N)c1C2Sc1ccc(C)cc1 (stereo not given)	-90% (active)	-54.6% (active)	-92.7% (active)	-71% (active)	-40.4% (active)	-93.9% (active)	-75.6% (active)	-56.9% (active)	-92.6% (active)	-53.6% (active)
O=C1[C@@H]2Cc3c([nH]c4ccccc34)[C@H](c3c(Cl)cccc3Cl)N2C(=O)CN1C1CCN(CC2CCCCC2)CC1	91.3%	85.9%	83.5%	104%	12.7%	64.8%	24.1%	64.4%	46.6%	96.2%
O=S(=O)(NCCCNc1nccc(-c2[nH]c(-c3ccccc3)nc2-c2ccc(Cl)c(O)c2)n1)c1cccc2ccccc12	30.6%	32.9%	50.9%	30.9%	15.5%	51.4%	25.2%	26.5%	47.9%	93.8%
N#Cc1cnc2ccc(-c3cnc(N)nc3)cc2c1N1CCc2cc(F)c(Cl)cc21	9.66% (active)	9.54% (active)	10%	2.88% (active)	7.28% (active)	-19% (active)	10.4%	4.58% (active)	3.11% (active)	6.97% (active)
C=C(C=O)[C@@H]1CC[C@]2(C)[C@H](CC=C3[C@H]4[C@@H](C)[C@H](C)CC[C@]4(C(=O)OC)CC[C@]32C)[C@@]1(C)CCC#N	-6.81% (active)	-44.8% (active)	32.9%	20.7%	1.89% (active)	-31.6% (active)	-1.56% (active)	80.6%	5.57% (active)	3.46% (active)
Cc1ccc(-c2nnc(SCc3ccc(O)c4ncccc34)n2-c2ccccc2)cc1	15.6%	24.4%	19.6%	10.6%	-15.8% (active)	-12.5% (active)	-5.09% (active)	11.3%	25%	25.6%
CC(Nc1c(C#N)cnc2ccc(-c3cnc(N)nc3)cc12)c1ccccc1 (stereo not given)	13.1%	18.4%	6.93% (active)	10.6%	13.1%	-17.3% (active)	7.27% (active)	11.6%	12.2%	24%
C=CCN(C)S(=O)(=O)/N=C1\NC(=O)NC1=C(Cl)Cl	37.5%	89%	95%	76.5%	45.6%	-23.4% (active)	-57% (active)	103%	32.2%	-40.8% (active)
CC/C(=C/c1c(O)cccc1OC)c1ccc2c(OC)cccc2[o+]1	98.9%	99%	101%	101%	103%	110%	93.2%	102%	101%	110%
O=C(O)c1ccc(-n2cc(CNc3cccc(Cl)c3)c(-c3ccc(F)cc3)n2)cc1	101%	112%	103%	101%	98%	105%	92.2%	92.7%	110%	120%
CN(Cc1ccccc1)S(=O)(=O)/N=C1\NC(=O)NC1=C(Cl)Cl	66.1%	91.7%	95.1%	40.8%	17.9%	73.7%	-21.5% (active)	99.4%	22.4%	-26.1% (active)
O=C(NNc1nc2cc(F)c(F)cc2n2cccc12)c1cnccn1	34.5%	45.1%	35%	24.8%	7.99% (active)	36.4%	13.4%	24.1%	30.6%	11.9%
O=C1CC(=O)N2CSCN(C(c3ccccc3)c3nc4ncncc4[nH]3)C2=N1 (stereo not given)	99.7%	107%	106%	96.8%	112%	112%	93.9%	105%	104%	114%
